# The whole screen tested about 69,000 compounds, of which about 8,600 (12%) showed an effect of 50% or more. The list comes from a sample in which strong results are over-represented; it also holds similar structures and randomly drawn compounds.
# Test system: Plasmodium berghei
# Test: Screen against P. berghei liver stage (PbLuc), transformed with Luciferase, at 10uM
# Format: functional, HepG2
# Conditions: tested at 10 uM
row,SMILES,INHIBITION
1,CN(Cc1cccc2cnccc12)C(=O)CCc1n[nH]c2c1CCCC2,34.9%
2,Cn1cncc1-c1nnc([C@H]2CCN(Cc3ncc[nH]3)C2)o1,69.6%
3,O=S(=O)(Cc1ccccc1)NCc1nnc2n1CCC2,-12.4%
4,c1ccc(Cc2noc(CN3CCc4cncnc4C3)n2)cc1,19.6%
5,Cc1ccccc1Oc1ncccc1CNC1CCC1,28%
6,Cc1nc2n(n1)CC(NCc1ccnc(-c3ccccc3)n1)CC2 (centres undefined),-15%
7,OCCOc1ccc(NCc2cccnc2)cn1,59.5%
8,Cc1cnc(N2CCc3onc(COc4cccnc4)c3C2)nc1,32.1%
9,CNS(=O)(=O)c1ccc(CN2CCCN(c3ccccc3)CC2)cc1,48.2%
10,CC(C)(C)CNC(=O)c1ccc(C(=O)O)cn1,11.3%
11,COCCCN1C(=O)CC[C@H]2CN(Cc3ccc4occc4c3)CC[C@H]21,16.1%
12,Cc1nc2c(N3CCC(O)(Cn4ccnc4)CC3)ncnc2o1,29.7%
13,CC(C)c1nc(CN(C)C(=O)c2ccc3c(c2)OCO3)cs1,-40.4%
14,O=C(O)c1ccc(=O)n(CC(c2ccc(Cl)cc2)N2CCCCCC2)c1 (centres undefined),10.8%
15,COc1cc(C(C)=O)ccc1OCCNCc1ccco1,5.67%
16,O=C(C1COc2ccccc2O1)N1Cc2cnn(CCO)c2C1 (centres undefined),13.7%
17,Cc1nccn1C1CCCN(C(=O)c2ccc3nncn3c2)C1 (centres undefined),40.2%
18,O=c1cc(Cn2ccnc2)nc2n1CCCN(S(=O)(=O)C1CC1)C2,-10.2%
19,O=C(NCc1nc2cc(F)ccc2[nH]1)c1ccc[nH]1,-7.16%
20,O=C(c1cnc2ccccn12)N1CCCC(c2ccn[nH]2)C1 (centres undefined),-0.71%
21,CS(=O)(=O)N1CCCCC12CCCN(Cc1nccs1)C2 (centres undefined),60.3%
22,CN(Cc1nccn1C)S(=O)(=O)N1CCCC1c1ccco1 (centres undefined),15.7%
23,Cn1ccnc1CN1CCCN(Cc2noc(C3CC3)n2)CC1,11.2%
24,CCc1noc(C(C)N2CCc3c(ncn3C3CC3)C2)n1 (centres undefined),-1.04%
25,CNc1ccc(CC2CCCN(C(=O)c3cccc(C)n3)C2)nn1 (centres undefined),45.6%
26,COc1cccc(OCCc2cncc(C(N)=O)c2)c1,15.9%
27,O=C(NCC1CC1)[C@H]1C[C@@H]2CCN(CCc3ccccc3)C[C@H]2O1,54.4%

row,SMILES,INHIBITION
1,OCCOc1ccc(NCc2cccc3cccnc23)cn1,-37.7%
2,Cc1csc([C@H]2C[C@@H]3CCN(C(=O)c4ccnnc4)C[C@H]3O2)n1,4.61%
3,Cc1cccc(OCCNC(=O)CN2CCCC2Cn2cncn2)c1 (centres undefined),12.7%
4,Cc1n[nH]c(C2CN(C(=O)CCOCC(F)(F)F)CCO2)n1 (centres undefined),13.6%
5,CC(=O)N1CCN([C@@H]2CCC[C@@H](NC(=O)c3cccnc3)[C@H]2O)CC1,8.53%
6,Cc1nc(N)cc(C2CCN2CCC(N)=O)n1 (centres undefined),-4.87%
7,CNc1nc(C)c(C(=O)N2CCC(C(O)Cc3ccccc3)CC2)s1 (centres undefined),61.2%
8,Cc1ccc(OCC(=O)Nc2ccc(S(C)(=O)=O)cc2)cc1C,59.4%
9,Cc1cc(NC(C)Cc2cccnc2)n2nccc2n1 (centres undefined),23%
10,Cc1csc(CNCc2c(C)nn(C)c2N2CCOCC2)n1,-19.7%
11,COCCNC(=O)[C@H]1C[C@@H]2CCN(c3ccccc3)C[C@H]2O1,10.5%
12,CCc1noc(CS(=O)(=O)CC=C(C)C)n1,21.9%
13,CC(C)CCC(=O)NCc1ccc(N2CCCCC2)cc1,15.5%
14,CCCN1CCC(CC(=O)NCc2cc(C)nn2C)CC1,22.3%
15,CCOCCN1CCN(CC(=O)N2CCCC2)CC1C (centres undefined),66.5%
16,COCCCN1C(=O)CC[C@H]2CN(Cc3cc4ccccc4o3)CC[C@H]21,73.9%
17,Cc1occc1C(=O)N1C[C@H]2CCCC(OCc3cccnc3)[C@H]2C1 (some centres undefined),30.3%
18,CC(=O)c1cccc(CN2CC(Oc3ccccc3C)C2)c1,52%
19,COc1cccc(C(=O)N2C[C@@H]3CC[C@H]2CN(Cc2cscn2)C3)c1,7.3%
20,Cc1cc2c(c(-c3c[nH]c(C)n3)c1)OC(CN)C2 (centres undefined),11.6%
21,CC(C)NC(=O)NC[C@H]1OC[C@@H](NCc2ccccc2O)[C@@H]1O,4.59%
22,CN(C)CC(=O)Nc1ccc(C(=O)N(C)CCc2cn[nH]c2)cc1,38.2%
23,Cn1c(C2CCCN2C(=O)CN2CSCC2=O)nc2ccccc21 (centres undefined),59.3%
24,O=C(Cc1cccs1)NCc1ccnc(OC2CCOCC2)c1,-32.8%
25,COCc1ccc(C(=O)N2CCC(c3cc4ncc(C)nc4[nH]3)C2)cc1 (centres undefined),20.8%
26,CCc1c(C)n(CCOC)c2nc3ccccc3n2c1=O,-7.81%
27,CCOC(=O)Cn1cnc2nc3n(c2c1=O)CCC3,81.2%

# Reference: ChEMBL document CHEMBL4513216, “Probing the Open Global Health Chemical Diversity Library for Multistage-Active Starting Points for Next-Generation Antimalarials” (ACS Infect Dis, 2020)
